Experimental data as given in PubChem BioAssay (NCI).
Compounds without any hit were thinned out: in the full panel of roughly 83,000, 20% have a hit.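 How to read the values: 0–100, growth inhibition (40 = 60% inhibited); 0, no net growth; -100 to 0, cell death (-40 = 40% of starting cells died; -100 = all dead).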 Unmarked numbers belong to inactive results. Activity calls are given as the source filed them. How the source made its calls: active means growth percent below 10; inactive means the rest.

Tested on: NCI-H226 lung
Assay: NCI-60 one-dose screen, 48 h (100 = growth as untreated, 0 = no growth, -100 = all killed)
Conditions: 10 µM unless noted

SMILES | growth
Nc1ccc(S(=O)(=O)O)c2ccc(N=Nc3ccc(N=Nc4ccc(S(=O)(=O)O)cc4)c4ccccc34)c(O)c12 | 92.1%
CSc1ccc(-c2n[nH]nc2-c2cc3ccccc3s2)cc1 | 86%
COc1ccc(C(=O)COc2ccc(/C=C3\COc4ccc(OC)cc4C3=O)cc2)cc1 | 85.9%
COc1cc(C=Nc2oc(-c3ccccc3)c(-c3ccccc3)c2C#N)cc(CN2CCCCC2)c1O | 90.5%
O=C1CC[C@H](c2ccc(O)c3c2C(=O)[C@@H]2O[C@@H]2C3=O)c2cccc(O)c21 | -14.6% (active)
C#CC(F)(F)[C@]1(O)CC[C@H]2[C@@H]3CCC4=CC(=O)CCC4=C3[C@@H](c3ccc(C(C)=O)cc3)C[C@@]21C | 93.3%
O=C(Cc1ccccc1Nc1c(Cl)cccc1Cl)NN1C(=O)/C(=C/c2ccc(Br)cc2)SC1=S | 95.6%
Cc1nn(-c2cc(=O)[nH]c3ccccc23)c(N)c1C#N | 91.4%
CCn1c(Cc2ccccc2Nc2c(Cl)cccc2Cl)nnc1SCC(=O)NN1C(=O)/C(=C/c2cc(OC)c(O)c(OC)c2)SC1=S | 40.7%
Cc1cc(C)nc(SC2=C(Nc3cc(Cl)ccc3O)C(=O)N(Cc3ccccc3)C2=O)n1 | 85.1% [30 µM]
CCN(CC)c1ccc(/C=N\NC(=O)/C=C/C=C/c2ccc3c(c2)OCO3)c(O)c1 | 49.5%
N#Cc1cnn(-c2nc3c(Cl)cccc3s2)c1N | 76.2%
COc1ccc(S(=O)(=O)N2CC3(COC3)C2)cc1NC(=O)c1[nH]c(C)c2c1CCCCC2=O | 53.3%
Cn1cc(C(=O)c2nc(-c3c[nH]c4ccc(F)cc34)no2)c2cc(F)ccc21 | 69.5%
O=C1C=C(OCC=C(Cl)Cl)C(=O)c2ccccc21 | 97.3%
Cc1cc(C)nc(SC2=C(Nc3cccc(Cl)c3)C(=O)N(Cc3ccccc3)C2=O)n1 | 83% [30 µM]
O=c1cc(CSc2nnc(-c3ccc(F)cc3)o2)c2ccc3ccccc3c2o1 | 81.1%
CCCn1c(=O)[nH]c(N)c([C@H]2c3ccccc3Oc3[nH]c(=O)n(CCC)c(=O)c32)c1=O | 102%
O=C(CCN1C(=O)/C(=C/c2ccc(Cl)cc2)SC1=S)NCCCN1CCOCC1 | 98.2%
Cc1nc2ccccc2n1C(=O)C[C@@H]1NC(=S)NC1=O | 92.4%

SMILES | growth
O=C(N=Nc1c(O)[nH]c2ccc(Br)cc12)c1cc(-c2ccccc2)on1 | 99.8%
C=C(C)C(=O)Nc1ccc(NC(C)C)cc1 | 131%
CC(O)CN1CC(O)=C(c2nc3ccccc3s2)C1=N (centres undefined) | 103%
O=c1c2c3c(sc2nc(N/N=C/c2cn(-c4ccccc4)nc2-c2ccc(Cl)cc2)n1Cc1ccccc1)CCCC3 | 102%
COc1cccc(-c2nn(C(C)(C)C)cc2-c2ccnc(NCCCNS(=O)(=O)c3ccc(C)cc3)c2)c1 | 101%
CSc1nc(Nc2cccc(NC(=O)CCl)c2)c(C#N)c(-c2cccc([N+](=O)[O-])c2)n1 | 42.2%
CSc1nc(Nc2cccc(NC(=O)/C(C#N)=C/c3c(Cl)cccc3Cl)c2)c(C#N)c(-c2cccc([N+](=O)[O-])c2)n1 | 64.9%
COc1ccc(-c2nc3ccc(-c4nc5ccc(N6CCN(c7ccccc7)CC6)cc5[nH]4)cc3[nH]2)cc1OC | 69.9%
COc1ccc(CCNc2nc3c(c(=O)n(Cc4ccc(Br)cc4)c(=O)n3C)n2C)cc1OC | 86.6%
C=CCSSc1ncnc2c1ncn2C1OC(CO)C(O)C1O (centres undefined) | 65%
Cc1ccc(NC(=O)C2CCC(CN3CCN(C)CC3)CC2)cc1Nc1nccc(-c2cccnc2)n1 (centres undefined) | 99.8%
COc1cc(/C=C/c2cc(O)c3cc(C(C)=O)c(=O)oc3c2)cc2c1O[C@]1(C)CC[C@@H](O)C(C)(C)[C@H]1C2 | 76.4%
C=CC(=O)Nc1cccc(Nc2nc(SC)nc(-c3cccc([N+](=O)[O-])c3)c2C#N)c1 | 47.2%
N#C/C(=C\c1ccc(-c2cc(C(F)(F)F)ccc2Cl)o1)c1nc(-c2ccco2)cs1 | 96.2%
COCCNc1ccc2c3c(cccc13)C(=O)N(CCN(C)C)C2=O | 5.99% (active)
C=CC(=O)Nc1cccc(-c2nc(SC)nc(NCc3ccccc3)c2C#N)c1 | 46.8%
COC(=O)c1cccc(NC(=O)c2ccc(-c3cccc(N)c3)o2)c1 | 85.8%
N#Cc1c(-c2ccc(Cl)cc2)nc(N=Nc2c(O)[nH]c3ccc(Cl)cc23)nc1N1CCOCC1 | 85.6%
N#CN1CCC[C@H]1C(=O)N1CCc2c(-c3[nH]nc4ncccc34)cccc21 | -29.1% (active)
